# Shown is part of a subset that was picked to be rich in the strongest signals.
# Columns and labels:
# Assay in all cases: glycan array binding signal (z-score within array); higher = stronger binding
# Conditions in all cases: glycan notation: IUPAC condensed, linker removed
# [1] = target: Fuc(a1-2)Gal(b1-3)GlcNAc(b1-2)Man(a1-3)[Fuc(a1-2)Gal(b1-3)GlcNAc(b1-2)Man(a1-6)]Man(b1-4)GlcNAc(b1-4)GlcNAc
# Outline: (§1)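 Negative Z-scores can be read as non-binding. The Z-score is calculated within each array and then averaged across arrays of one protein sequence at different concentrations or buffers and across linkers. Arrays, 3228 in all, were curated from the Consortium for Functional Glycomics database and kept only where the protein sequence was available.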
# [2] = target: Fuc(a1-2)[Gal(a1-4)]Gal(b1-4)GlcNAc
# Outline: as §1
# [3] = target: Fuc(a1-3)[Gal(b1-4)]GlcNAc(b1-4)Gal(b1-4)[Fuc(a1-3)]GlcNAc(b1-4)Gal(b1-4)[Fuc(a1-3)]GlcNAc
# Outline: as §1
# [4] = target: Gal(a1-3)Gal
# Outline: as §1
# [5] = target: Gal(a1-3)Gal(b1-3)GlcNAc(b1-2)Man(a1-3)[Gal(a1-3)Gal(b1-3)GlcNAc(b1-2)Man(a1-6)]Man(b1-4)GlcNAc(b1-4)GlcNAc
# Outline: as §1
# [6] = target: Gal(a1-4)Gal(b1-4)GlcNAc(b1-2)Man(a1-3)[Gal(a1-4)Gal(b1-4)GlcNAc(b1-2)Man(a1-6)]Man(b1-4)GlcNAc(b1-4)GlcNAc
# Outline: as §1
# [7] = target: Gal(b1-2)Gal
# Outline: as §1
# [8] = target: Gal(b1-3)[GlcNAc(b1-6)]GalNAc
# Outline: as §1
# [9] = target: Gal(b1-4)GlcNAc(b1-2)Man(a1-3)Man(b1-4)GlcNAc(b1-4)GlcNAc
# Outline: as §1
# [10] = target: Gal(b1-4)GlcNAc(b1-2)Man(a1-3)[Gal(b1-4)GlcNAc(b1-2)Man(a1-6)]Man(b1-4)GlcNAc(b1-4)GlcNAc
# Outline: as §1
# [11] = target: Gal(b1-4)GlcNAc(b1-2)Man(a1-3)[GlcNAc(b1-2)Man(a1-6)]Man(b1-4)GlcNAc(b1-4)GlcNAc
# Outline: as §1
# [12] = target: Gal(b1-4)GlcNAc(b1-2)Man(a1-3)[Man(a1-6)]Man(b1-4)GlcNAc(b1-4)GlcNAc
# Outline: as §1
# [13] = target: Gal(b1-4)GlcNAc(b1-3)GalNAc
# Outline: as §1
# [14] = target: Gal3S(b1-3)GalNAc
# Outline: as §1
# [15] = target: Gal3S6S(b1-4)GlcNAc6S
# Outline: as §1
# [16] = target: Gal6S(b1-4)GlcNAc6S
# Outline: as §1
# [17] = target: GalNAc(a1-3)Gal
# Outline: as §1
# [18] = target: GlcNAc(a1-4)Gal(b1-3)GlcNAc
# Outline: as §1
# [19] = target: GlcNAc(a1-4)Gal(b1-4)GalNAc
# Outline: as §1
# [20] = target: GlcNAc(a1-4)Gal(b1-4)GlcNAc
# Outline: as §1
# [21] = target: GlcNAc(a1-6)Gal(b1-4)GlcNAc
# Outline: as §1
# [22] = target: Man(a1-3)[Man(a1-6)]Man(a1-6)[Man(a1-2)Man(a1-3)]Man(b1-4)GlcNAc(b1-4)GlcNAc
# Outline: as §1
# [23] = target: Neu5Ac(a2-3)Gal(b1-4)GlcNAc(b1-6)[Neu5Ac(a2-3)Gal(b1-3)]GalNAc
# Outline: as §1
# [24] = target: Neu5Ac(a2-3)Gal(b1-4)[Fuc(a1-3)]GlcNAc(b1-3)GalNAc
# Outline: as §1
# [25] = target: Neu5Ac(a2-3)Gal6S(b1-4)GlcNAc
# Outline: as §1
# [26] = target: Neu5Ac(a2-3)GalNAc
# Outline: as §1
# [27] = target: Neu5Ac(a2-6)Gal(b1-4)GlcNAc(b1-3)Gal(b1-4)GlcNAc(b1-3)Gal(b1-4)GlcNAc
# Outline: as §1
# [28] = target: Neu5Ac(b1-6)GalNAc
# Outline: as §1
# [29] = target: Neu5Gc(a2-6)GalNAc
# Outline: as §1
binder,measurement,setting,value
"CLEC-1 (Homo sapiens), Q9NZH3 (protein) MQAKYSSTRDMLDDDGDTTMSLHSQASATTRHPEPRRTEHRAPSSTWRPVALTLLTLCLVLLIGLAAWGLLFFQYYQLSNTGQDTISQMEERLGNTSQELQSLQVQNIKLAGSLQHVAEKLCRELYNKAGAHRCSPCTEQWKWHGDNCYQFYKDSKSWEDCKYFCLSENSTMLKINKQEDLEFAASQSYSEFFYSYWTGLLRPDSGKAWLWMDGTPFTSELFHIIIDVTSPRSRDCVAILNGMIFSKDCKELKRCVCERRAGMVKPESLHVPPETLGEGD",glycan array binding signal (z-score),[1],6.09
same,glycan array binding signal (z-score),[2],-0.046
same,glycan array binding signal (z-score),[3],0.063
same,glycan array binding signal (z-score),[4],-0.376
same,glycan array binding signal (z-score),[5],3.16
same,glycan array binding signal (z-score),[6],5.92
same,glycan array binding signal (z-score),[7],-0.482
same,glycan array binding signal (z-score),[8],-0.033
same,glycan array binding signal (z-score),[9],1.79
same,glycan array binding signal (z-score),[10],0.112
same,glycan array binding signal (z-score),[11],-0.583
same,glycan array binding signal (z-score),[12],11
same,glycan array binding signal (z-score),[13],-0.261
same,glycan array binding signal (z-score),[14],-0.341
same,glycan array binding signal (z-score),[15],3.17
same,glycan array binding signal (z-score),[16],0.66
same,glycan array binding signal (z-score),[17],-0.34
same,glycan array binding signal (z-score),[18],-0.516
same,glycan array binding signal (z-score),[19],-0.035
same,glycan array binding signal (z-score),[20],2.86
same,glycan array binding signal (z-score),[21],2.11
same,glycan array binding signal (z-score),[22],0.433
same,glycan array binding signal (z-score),[23],-0.142
same,glycan array binding signal (z-score),[24],2.82
same,glycan array binding signal (z-score),[25],-0.086
same,glycan array binding signal (z-score),[26],-0.178
same,glycan array binding signal (z-score),[27],-0.43
same,glycan array binding signal (z-score),[28],-0.392
same,glycan array binding signal (z-score),[29],-0.297

# Source: the supplement of paper PMC8728848
